Assay results reported in PubChem BioAssay AID1159580 (chemical genetic matrix, 2015).
The whole screen tested about 5,500 compounds, of which about 2,000 (36%) were called active. About 18% were inconclusive and are not listed. Rule as the data show it: active = normalized growth mostly below about 0.91 (no sharp cut-off); inconclusive = no clear call, values can overlap the other calls; inactive = mostly above about 0.92. The list shows a part of the results.

Assay: chemical genetic growth profiling, strain panel (AID 1159580);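 also: tested at 20 µM; growth read once vehicle control cultures reached saturation at 30 °C; 1 = growth at the plate median or of vehicle wells; lower values mean less growth of the strain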
Settings: growth OD

Measured: normalized growth

COc1cccc2c1CCC1=CC(=O)CC[C@@]12C
inactive: S. cerevisiae deletion strains, locus YJR075W, strain HOC1, hits give low values 0.973 | S. cerevisiae deletion strains, locus YKL009W, strain mrt4, hits give low values 0.98 | S. cerevisiae deletion strains, locus YKL068W, hits give low values 1 | S. cerevisiae deletion strains, locus YKL085W, strain MDH1 (second series), hits give low values 0.982 | S. cerevisiae deletion strains, locus YKL085W, strain MDH1, hits give low values 0.982 | S. cerevisiae deletion strains, locus YKL160W, strain elf1, hits give low values 1 | S. cerevisiae deletion strains, locus YKL190W, strain CNB1, hits give low values 1.01 | S. cerevisiae deletion strains, locus YKR001C, strain vps1, hits give low values 0.986 | S. cerevisiae deletion strains, locus YKR026C, strain gcn3, hits give low values 0.994 | S. cerevisiae deletion strains, locus YKR091W, strain srl3, hits give low values 0.998 | S. cerevisiae deletion strains, locus YLL001W, strain dnm1, hits give low values 1 | S. cerevisiae deletion strains, locus YLL026W, hits give low values 0.992 | S. cerevisiae deletion strains, locus YLL041C, strain sdh2, hits give low values 0.995 | S. cerevisiae deletion strains, locus YLR027C, strain aat2, hits give low values 1.01 | S. cerevisiae deletion strains, locus YLR039C, strain RIC1, hits give low values 1.1 | S. cerevisiae deletion strains, locus YLR058C, strain SHM2, hits give low values 0.993 | S. cerevisiae deletion strains, locus YLR102C, strain apc9, hits give low values 0.993 | S. cerevisiae deletion strains, locus YLR221C, strain rsa3, hits give low values 0.988 | S. cerevisiae deletion strains, locus YLR258W, strain gsy2, hits give low values 0.999 | S. cerevisiae deletion strains, locus YLR262C, strain YPT6 (second series), hits give low values 1.05 | S. cerevisiae deletion strains, locus YLR262C, strain YPT6, hits give low values 1.1 | S. cerevisiae deletion strains, locus YLR268W, strain sec22, hits give low values 0.973 | S. cerevisiae deletion strains, locus YLR320W, strain mms22, hits give low values 1 | S. cerevisiae deletion strains, locus YLR330W, strain CHS5, hits give low values 0.998 | S. cerevisiae deletion strains, locus YLR342W, strain FKS1 (second series), hits give low values 0.941 | S. cerevisiae deletion strains, locus YLR342W, strain FKS1, hits give low values 0.997 | S. cerevisiae deletion strains, locus YLR357W, strain rsc2, hits give low values 1.02 | S. cerevisiae deletion strains, locus YLR370C, strain arc18, hits give low values 0.99 | S. cerevisiae deletion strains, locus YLR371W, strain rom2, hits give low values 0.988 | S. cerevisiae deletion strains, locus YLR384C, strain iki3, hits give low values 1.02 | S. cerevisiae deletion strains, locus YLR418C, strain cdc73, hits give low values 0.9 | S. cerevisiae deletion strains, locus YML016C, strain PPZ1, hits give low values 0.989 | S. cerevisiae deletion strains, locus YML032C, strain rad52, hits give low values 0.988 | S. cerevisiae deletion strains, locus YML120C, strain ndi1, hits give low values 0.988 | S. cerevisiae deletion strains, locus YML124C, strain tub3, hits give low values 0.988 | S. cerevisiae deletion strains, locus YMR058W, strain fet3, hits give low values 1 | S. cerevisiae deletion strains, locus YMR078C, strain ctf18, hits give low values 0.985 | S. cerevisiae deletion strains, locus YMR125W, strain sto1, hits give low values 1 | S. cerevisiae deletion strains, locus YMR129W, hits give low values 0.991 | S. cerevisiae deletion strains, locus YMR205C, strain PFK2, hits give low values 1 | S. cerevisiae deletion strains, locus YMR223W, strain ubp8, hits give low values 0.964 | S. cerevisiae deletion strains, locus YMR231W, strain pep5, hits give low values 1 | S. cerevisiae deletion strains, locus YMR263W, strain SAP30, hits give low values 0.978 | S. cerevisiae deletion strains, locus YMR307W, strain GAS1, hits give low values 0.957 | S. cerevisiae deletion strains, locus YNL067W, strain RPL9B, hits give low values 0.984 | S. cerevisiae deletion strains, locus YNL071W, strain lat1, hits give low values 1 | S. cerevisiae deletion strains, locus YNL128W, strain TEP1, hits give low values 1.01 | S. cerevisiae deletion strains, locus YNL153C, strain GIM3, hits give low values 0.989 | S. cerevisiae deletion strains, locus YNL209W, strain ssb2, hits give low values 1.02 | S. cerevisiae deletion strains, locus YNL233W, strain BNI4, hits give low values 0.988 | S. cerevisiae deletion strains, locus YNL248C, strain rpa49, hits give low values 1.01 | S. cerevisiae deletion strains, locus YNL250W, strain rad50, hits give low values 0.997 | S. cerevisiae deletion strains, locus YNL271C, strain bni1, hits give low values 0.985 | S. cerevisiae deletion strains, locus YNL298W, strain CLA4, hits give low values 0.969 | S. cerevisiae deletion strains, locus YNL307C, strain MCK1, hits give low values 0.933 | S. cerevisiae deletion strains, locus YNL322C, strain KRE1 (second series), hits give low values 1.01 | S. cerevisiae deletion strains, locus YNL322C, strain KRE1, hits give low values 1 | S. cerevisiae deletion strains, locus YNR049C, strain mso1, hits give low values 1.02 | S. cerevisiae deletion strains, locus YNR052C, strain pop2, hits give low values 0.996 | S. cerevisiae deletion strains, locus YOL006C, strain TOP1, hits give low values 0.863 | S. cerevisiae deletion strains, locus YOL012C, strain htz1 1.1 | S. cerevisiae deletion strains, locus YOL147C, strain pex11, hits give low values 0.982 | S. cerevisiae deletion strains, locus YOR001W, strain rrp6, hits give low values 1.02 | S. cerevisiae deletion strains, locus YOR061W, strain CKA2, hits give low values 0.996 | S. cerevisiae deletion strains, locus YOR069W, strain VPS5, hits give low values 1 | S. cerevisiae deletion strains, locus YOR070C, strain gyp1, hits give low values 1 | S. cerevisiae deletion strains, locus YOR080W, strain dia2, hits give low values 1 | S. cerevisiae deletion strains, locus YOR083W, strain WHI5, hits give low values 1.01 | S. cerevisiae deletion strains, locus YOR106W, strain vam3, hits give low values 1.01 | S. cerevisiae deletion strains, locus YOR136W, strain idh2, hits give low values 0.992 | S. cerevisiae deletion strains, locus YOR144C, strain elg1, hits give low values 0.991 | S. cerevisiae deletion strains, locus YOR184W, strain ser1, hits give low values 0.913 | S. cerevisiae deletion strains, locus YOR265W, strain rbl2, hits give low values 1 | S. cerevisiae deletion strains, locus YOR270C, strain vph1, hits give low values 0.915 | S. cerevisiae deletion strains, locus YOR290C, strain snf2, hits give low values 1.02 | S. cerevisiae deletion strains, locus YOR316C, strain cot1, hits give low values 0.99 | S. cerevisiae deletion strains, locus YPL051W, strain arl3, hits give low values 1 | S. cerevisiae deletion strains, locus YPL055C, strain LGE1, hits give low values 0.946 | S. cerevisiae deletion strains, locus YPL078C, strain atp4, hits give low values 1 | S. cerevisiae deletion strains, locus YPL106C, strain sse1, hits give low values 1.02 | S. cerevisiae deletion strains, locus YPL240C, strain hsp82, hits give low values 0.995 | S. cerevisiae deletion strains, locus YPL241C, strain CIN2, hits give low values 1 | S. cerevisiae deletion strains, locus YPR119W, strain clb2, hits give low values 0.989 | S. cerevisiae deletion strains, locus YPR141C, strain kar3, hits give low values 0.997 | S. cerevisiae deletion strains, locus YPR163C, strain tif3, hits give low values 0.979 | S. cerevisiae deletion strains, locus YPR167C, strain met16, hits give low values 0.983 | S. cerevisiae deletion strains, strain wtn01, hits give low values 0.96 | S. cerevisiae strains, strain wild type, hits give low values 1.01
